The campaign covered roughly 2,100 compounds. About 480 (23%) were called active. About 5% were inconclusive and are not listed.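 Rule for the calls: active = fitted curve reaches 40% activation at or below the top valid concentration, in every replicate test; inconclusive = replicate tests disagree on the call; inactive = the rest, including activity in the opposite direction.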 The list is a sample of the results. Results with a measured potency or affinity are listed apart.
Test: PGC1a acetylation increase, cellular AlphaLISA – cell-based, cherry-picked samples, set 6, dose response (AID 720513);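 note: cells made to overexpress flag tagged PGC1a plus GCN5 acetyltransferase by viral infection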
Settings: U2OS PGC1a acetylation AlphaLISA, overnight, 0 = neutral, -100 = inhibitor control; series mostly up to 19.5 µM; activation (acetylation increase): at the top concentration

Activation (acetylation increase), inactive:
CCOC(=O)CS(=O)(=O)c1nc(-c2ccccc2)cc(C(F)(F)F)n1 -100%
CCOc1ccc(/C=C/C(=O)Oc2ccccc2)cc1 -2.16%
CSc1cccc(N2CC(C(=O)NCCN3C(=O)S/C(=C\c4cccnc4)C3=O)CC2=O)c1 (stereo not given) 7.23%
CN(C)C(=O)C[C@@H]1CC[C@@H]2[C@H](COC[C@@H](O)CN2C(=O)C2CCOCC2)O1 -7.2% [at 10 µM]
CC(C)C#Cc1ccc([C@@H]2[C@H]3CN(C(=O)NC4CCCC4)CC(=O)N3[C@H]2CO)cc1 20.8%
CC(=O)Nc1cccc(-c2ccnc3c2CC(C)(C(=O)Nc2ccc4c(c2)OCO4)O3)c1 (stereo not given) 13.7%
O=C(CN(Cc1ccc2c(c1)OCO2)C(=O)CNS(=O)(=O)c1ccccc1)NCc1ccco1 6.43%
Cc1ccccc1OCC(=O)OCC(=O)NCc1ccc2c(c1)OCO2 -2.91%
Cn1c(SC2=CS(=O)(=O)c3ccccc32)nc2ccccc21 -91.8%
CCOC(=O)CNC(=O)OC1CCN2Cc3ccccc3N=C12 (stereo not given) -16.2%
CN(C)CCNc1oc(COc2ccc(-c3ccccc3)cc2)nc1C#N -99.8%
C[C@H](CO)N1C[C@H](C)[C@@H](CN(C)C(=O)c2ccccn2)Oc2ncc(-c3cccc(C#N)c3)cc2C1=O 1.18%
Cc1nc(N(CCO)C2CCCCC2)c2nnn(Cc3ccccc3)c2n1 -1.58%
C[C@H](NC(=O)C[C@H]1CC[C@@H](NC(=O)C2CC2)[C@H](CO)O1)c1ccccc1 -6.11%
C[C@@H]1CCCCO[C@@H](CN(C)C(=O)c2ccncc2)[C@@H](C)CN([C@H](C)CO)C(=O)c2cc(NC(=O)CCCCCC(=O)Nc3ccccc3N)ccc2O1 -5.98%
O=C(CSc1nc2cc(Cl)ccc2s1)NCC1CCCO1 (stereo not given) 4.04%
COc1ccccc1CNC(=O)C[C@@H]1CC[C@@H]2[C@H](COC[C@H](O)CN2C(=O)Nc2ccc(Cl)cc2)O1 32.8%
CN1CCN(C(=O)C[C@@H]2CC[C@@H]3[C@H](COC[C@H](O)CN3CC3CCCCC3)O2)CC1 -4.22%
Cc1ccc(Nc2nc(-c3c(C)nc4ncccn34)cs2)cc1 -31.5%
Cc1cnc(NC(=O)c2nn(C)cc2[N+](=O)[O-])s1 12.9%
C[C@@H]1CN([C@H](C)CO)C(=O)c2cc(NC(=O)Nc3ccc(F)cc3)ccc2O[C@@H](C)CCCCO[C@@H]1CN(C)C(=O)NC1CCCCC1 2%
CCCc1nc2c(=O)n(C)c(=O)nc-2n(C)n1 -98%
COc1ccccc1N=C1NC(=O)/C(=C/c2ccc(N(C)C)cc2)S1 -4.74%
O=C1/C(=C/c2ccccc2[N+](=O)[O-])COc2ccccc21 -86.7%
O=C1C=CCCN1C(=O)/C=C/c1ccccc1Cl -85%
